# Assay results: the supplement of paper PMC6555819
# Assays:
# Test in all cases: PBM binding z-score (relative to random genomic background probes); higher = stronger binding; sequences stand for … in GC…GCGATTGACAGCGTAGAATGAAGG
# [1] = system: FXR:RXRa (NR concentration 270 nM, RXRa partner concentration 90 nM)
# Procedure, shortened: (§1)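 Each nuclear receptor dimer, without ligand, was incubated for 1 h on custom Agilent 4×180K protein-binding microarrays. Binding was detected with antibodies against each partner (one per run), and scanned fluorescence was regression-normalized. The binding z-scores are referenced to random human genomic background probes.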
# [2] = system: LXRa:RXRa (NR concentration 270 nM, RXRa partner concentration 90 nM)
# Procedure, shortened: as §1
# [3] = system: LXRa homodimer (NR concentration 270 nM)
# Procedure, shortened: as §1
# [4] = system: LXRb:RXRa (NR concentration 270 nM, RXRa partner concentration 90 nM)
# Procedure, shortened: as §1
# [5] = system: LXRb homodimer (NR concentration 270 nM)
# Procedure, shortened: as §1
# [6] = system: PPARa:RXRa (NR concentration 270 nM, RXRa partner concentration 90 nM)
# Procedure, shortened: as §1
# [7] = system: PPARg:RXRa (NR concentration 180 nM, RXRa partner concentration 90 nM)
# Procedure, shortened: as §1
# [8] = system: PPARg:RXRa 270nM:90nM, anti-RXR (NR concentration 270 nM, RXRa partner concentration 90 nM)
# Procedure, shortened: as §1
# [9] = system: PPARg:RXRa 30nM:10nM, anti-RXR (NR concentration 30 nM, RXRa partner concentration 10 nM)
# Procedure, shortened: as §1
# [10] = system: PPARg:RXRa 90nM:30nM, anti-RXR (NR concentration 90 nM, RXRa partner concentration 30 nM)
# Procedure, shortened: as §1
# [11] = system: PPARg:RXRa DBDmut IVT, anti-RXR (DBD mutation: RXRa K156A/R161A, NR concentration 270 nM, RXRa partner concentration 90 nM)
# Procedure, shortened: as §1
# [12] = system: PPARg:RXRa IVT, anti-PPARg (NR concentration 270 nM, RXRa partner concentration 90 nM)
# Procedure, shortened: as §1
# [13] = system: PPARg DBDmut:RXRa IVT, anti-PPARg (DBD mutation: PPARg1 K132A/R137A, NR concentration 270 nM, RXRa partner concentration 90 nM)
# Procedure, shortened: as §1
# [14] = system: PPARg DBDmut IVT, anti-PPARg (DBD mutation: PPARg1 K132A/R137A, NR concentration 270 nM)
# Procedure, shortened: as §1
# [15] = system: PPARg homodimer (NR concentration 180 nM)
# Procedure, shortened: as §1
# [16] = system: PXR:RXRa (NR concentration 270 nM, RXRa partner concentration 90 nM)
# Procedure, shortened: as §1
# [17] = system: PXR homodimer (NR concentration 270 nM)
# Procedure, shortened: as §1
# [18] = system: RARa:RXR (NR concentration 270 nM, RXRa partner concentration 90 nM)
# Procedure, shortened: as §1
# [19] = system: RARa homodimer (NR concentration 270 nM)
# Procedure, shortened: as §1
# [20] = system: RARb:RXRa (NR concentration 270 nM, RXRa partner concentration 90 nM)
# Procedure, shortened: as §1
Sequence,PBM binding z-score [1],PBM binding z-score [2],PBM binding z-score [3],PBM binding z-score [4],PBM binding z-score [5],PBM binding z-score [6],PBM binding z-score [7],PBM binding z-score [8],PBM binding z-score [9],PBM binding z-score [10],PBM binding z-score [11],PBM binding z-score [12],PBM binding z-score [13],PBM binding z-score [14],PBM binding z-score [15],PBM binding z-score [16],PBM binding z-score [17],PBM binding z-score [18],PBM binding z-score [19],PBM binding z-score [20]
AATACAGGGTCACCGTAGGCCAGAGTACGCACAG,7.2,6.43,1.2,4.96,0.78,6.14,7.71,6.83,3.15,5.65,3.34,4.88,1.63,0.332,2.04,4.97,0.366,5.28,0.752,4.8
TCATATAGGTAAAGGTGAAATTCGAACGATATGA,0.843,1.08,-0.192,1.14,0.15,3.13,4.11,4.26,4.22,4.3,3.77,3.94,1.35,1.08,0.745,0.895,0.378,1.54,0.597,1.77
CGTCCAAGGTCAGCAGGTCAGTGCAAGCGACGTG,5.87,3.79,0.73,2.8,-0.131,4.86,4.09,4.53,1.16,2.98,3.15,3.71,-0.109,-0.869,3.88,3.68,0.651,4.87,0.357,5.27
TCTGCTAGGTCAACGATGGTCAGCTATTCTGCTA,3.16,2.62,-0.457,1.39,-0.158,3.15,2.42,2.96,2,2.29,4.2,4.42,0.0784,0.733,0.972,1.41,-1.08,2.24,-0.753,4.11
GCTGGTAGGTCAACTGATGGTCAGCTAAAGCTCG,4.7,3.62,0.696,2.66,0.322,4.64,4.59,4.72,1.84,3.71,5.49,5.82,0.658,0.562,3.06,2.3,-0.226,3.53,1.16,4.29
ACTTACGGGTCAACGAGGTTCTAGCACGCGTATA,6.65,4.04,0.325,3.66,0.336,5.59,5.12,4.83,1.82,3.67,3.33,3.8,1.11,0.889,2.64,4.32,0.435,4.17,0.866,4.12
ACTAGTTGGTCTGCTGAGGTCACACACAATTCGG,2.8,2.9,1.91,3.28,0.53,3.39,1.35,1.95,0.572,1.35,0.557,1.95,0.686,1.46,2.32,4.42,1.43,3.73,0.842,3.2
